Inconclusive results are not listed. Active and inactive are the calls of the source. Unless noted, the call rests on the fitted dose curve; in most records, active means well fitted curve in the direction sought with a large enough effect in the repeat runs; inconclusive means weak or mixed curves; inactive means no such curve, though single readings can be large; an effect the other way counts as inactive or inconclusive.
Assays:
[1] = target: Luciferin 4-monooxygenase (Photinus pyralis) (UniProt P08659); test: qHTS assay to identify small molecule inhibitors of firefly luciferase (AID 1224835); further: nearly all actives have a fitted effect of over 25% in size; further: potency means the concentration at half of the fitted maximal effect; settings: purified P. pyralis luciferase, luminescence inhibition; series mostly up to 115 µM
Summary of the method: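 Quantitative HTS format; KM concentrations of both substrates. Purified P. pyralis FLuc activity quantified from luminescence images.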

[2] = qHTS assay to identify small molecule agonists of the constitutive androstane receptor (CAR) signaling pathway - cell viability counter screen (AID 1224836); settings: HepG2-CYP2B6-hCAR viability, CellTiter-Fluor, 23 h, PK11195 added to every well; series mostly up to 92.4 µM; further: nearly all actives have a fitted effect of over 45% in size
Summary of the method: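 HepG2 cells stably carrying hCAR and a CYP2B6-2.2kb reporter; 15-concentration compounds plus PK11195 (final 0.75 uM), 23 hr at 37 C/5% CO2. Viability read by CellTiter-Fluor fluorescence.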

[3] = qHTS assay to identify small molecule antagonists of the constitutive androstane receptor (CAR) signaling pathway - cell viability counter screen (AID 1224837); settings: HepG2-CYP2B6-hCAR viability, CellTiter-Fluor, 23 h, co-treated with 50 nM CITCO; series mostly up to 92.4 µM; further: nearly all actives have a fitted effect of over 45% in size
Summary of the method: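 HepG2 cells stably carrying hCAR and CYP2B6-2.2kb reporter, stimulated with 50 nM CITCO and compounds at 15 concentrations for 23 h at 37 C. Viability measured by CellTiter-Fluor fluorescence.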

[4] = qHTS assay to identify small molecule antagonists of the estrogen related receptor signaling pathway with the pleiotropic PPARgamma coactivator (PGC) from Tox21 10K library - cell viability counter screen (AID 1224840; active means well fitted cell-killing curve with a large enough effect in the repeat runs, not every such curve was filed as active; further: nearly all actives have a fitted effect of over 40% in size); settings: PGC/ERR reporter cells viability, CellTiter-Fluor, 17.5 h; series mostly up to 92.4 µM
Summary of the method: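 PGC/ERR cells (2,000/well) plated 6 h, then compound-treated for 17.5 h at 37 C. Viability measured by CellTiter-Fluor fluorescence after 30 min at 37 C, multiplexed with the pathway assay.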

[5] = qHTS assay to identify small molecule antagonists of the estrogen related receptor signaling pathway with the pleiotropic PPARgamma coactivator (PGC) from Tox21 10K library (AID 1224841; call rule not given here; further: actives are mostly falling curves and most rising ones were filed inactive; nearly all actives have a fitted effect of over 50% in size; further: potency means the concentration at half of the fitted maximal effect); settings: PGC/ERR reporter cell line, ONE-Glo luciferase, 18 h; series mostly up to 92.4 µM
Summary of the method: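 PGC/ERR cell line, 2,000 cells/well, pre-incubated 6 hours at 37 C, then exposed to compounds for 18 hours at 37 C; luciferase read with One-Glo luminescence after 30 min at room temperature.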

[6] = qHTS assay to identify small molecule agonists of the estrogen related receptor signaling pathway with the pleiotropic PPARgamma coactivator (PGC) from Tox21 10K library (AID 1224842); settings: PGC/ERR reporter cell line, luciferase ONE-Glo, 18 h; series mostly up to 92.4 µM; further: nearly all actives have a fitted effect of over 15% in size
Summary of the method: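 PGC/ERR reporter cells (NTP line) were seeded 2,000 per well, rested 6 h at 37 C/5% CO2, then pin-dosed with compounds in DMSO for 18 h at 37 C; luciferase read by One-Glo luminescence after 30 min at room temperature.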

[7] = qHTS assay to identify small molecule agonists of the hypoxia (HIF-1) signaling pathway - cell viability counter screen (AID 1224844; calls by dose curve; further: nearly all actives have a fitted effect of over 50% in size; further: potency means the concentration at half of the fitted maximal effect); settings: HRE-bla ME-180 viability, CellTiter-Glo luminescence, 17 h; series mostly up to 76.8 µM
Summary of the method: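 HRE-bla ME-180 cells, 2,000/well in 0.5% dialyzed FBS medium, treated 17 h at 37C with compounds. Viability read in the same wells as the bla reporter, by CellTiter-Glo luminescence after 30 min at room temperature.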

[8] = qHTS assay to identify small molecule agonists of the hypoxia (HIF-1) signaling pathway (AID 1224846; active means well fitted activation curve with a large enough effect in the signal ratio in the repeat runs, not every such curve was filed as active; the % refers to the signal ratio); settings: HRE-bla ME-180 cells, beta-lactamase ratio, 17 h; series mostly up to 76.8 µM
Summary of the method: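 HRE-bla ME-180 beta-lactamase reporter cells in medium with 0.5% dialyzed FBS, pre-incubated 5 h then exposed to compounds 17 h at 37C, 5% CO2; reporter induction read with CCF4-AM FRET substrate.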

[9] = qHTS assay to identify small molecule agonists of H2AX - cell viability counter screen (AID 1224847; calls by dose curve; further: top concentration of the series differs between compounds; nearly all actives have a fitted effect of over 30% in size); settings: CHO-K1 viability, CellTiter-Glo luminescence, 3 h; series mostly up to 154 µM
Summary of the method: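 CHO-K1 cells plated overnight at 37C, then exposed 3 h at 37C to compounds at 15 concentrations (0.76% DMSO final). Viability by CellTiter-Glo luminescence after 30 min at room temperature.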

[10] = qHTS assay to identify small molecule antagonists of the estrogen related receptor (ERR) signaling pathway from Tox21 library (AID 1224848); settings: ERR reporter cell line, luciferase antagonist mode, 18 h; series mostly up to 92.4 µM; further: nearly all actives have a fitted effect of over 50% in size; further: potency means the concentration at half of the fitted maximal effect
Summary of the method: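 Screening used an ERR reporter line supplied by NTP, exposed for 18 h at 37 C to library compounds delivered in DMSO. Signal was luciferase luminescence developed with ONE-Glo at room temperature for 30 min.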

[11] = qHTS assay to identify small molecule agonists of the estrogen related receptor (ERR) signaling pathway from Tox21 library (AID 1224849; calls by dose curve; further: nearly all actives have a fitted effect of over 15% in size); settings: ERR reporter cell line, ONE-Glo luciferase, 18 h; at 92.4 µM (top of the series) unless noted
Summary of the method: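 ERR reporter cells (NTP line) pre-incubated 6 hours at 37 C, then exposed to compounds for 18 hours at 37 C. ONE-Glo luciferase luminescence was read after 30 minutes at room temperature.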

[12] = qHTS RealTime-Glo MT Cell Viability Assay in HepG2 cells - 24 hour (AID 1224867); settings: RealTime-Glo luminescence; series mostly up to 76.8 µM; further: nearly all actives have a fitted effect of over 50% in size
Summary of the method: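 HepG2 cells (600/well) were dispensed with RealTime-Glo reagents, incubated 5 h at 37 °C, then treated with compounds in DMSO for up to 40 h. Nonlytic NanoLuc luminescence reflecting viable cells was read at each stated time point.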

[13] = qHTS RealTime-Glo MT Cell Viability Assay in HEK293 cells - 32 hour (AID 1224868); settings: RealTime-Glo luminescence; series mostly up to 76.8 µM; further: nearly all actives have a fitted effect of over 50% in size; further: potency means the concentration at half of the fitted maximal effect
Summary of the method: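 HEK293 cells seeded with NanoLuc/prosubstrate reagent, rested 5 h at 37 C, then dosed and kept at 37 C up to 40 h. Nonlytic real-time luminescence from viable cells read at 0, 8, 16, 24, 32 and 40 h.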

[14] = A CellTox Green Cytotoxicity Assay to monitor cytotoxicity in HEK293 cells - 0 hour (AID 1224869); settings: CellTox Green fluorescence; series mostly up to 76.8 µM; further: nearly all actives have a fitted effect of over 50% in size
Summary of the method: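 HEK293 cells, 600/well, were preincubated 5 hours and then exposed to compounds at 37 C for up to 40 hours. A cell-impermeant cyanine dye staining dead-cell DNA was read by fluorescence at 0, 8, 16, 24, 32 and 40 h time points.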

[15] = qHTS RealTime-Glo MT Cell Viability Assay in HepG2 cells - 40 hour (AID 1224870); settings: RealTime-Glo luminescence; series mostly up to 76.8 µM; further: nearly all actives have a fitted effect of over 50% in size; further: potency means the concentration at half of the fitted maximal effect
Summary of the method: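 HepG2 cells mixed with RealTime-Glo MT reagents (NanoLuc plus cell-permeant prosubstrate) were seeded at 600 cells/well, incubated 5 h at 37 C/5% CO2, then pinned with compounds in DMSO; nonlytic luminescence tracked viability during 40 h treatment.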

[16] = target: Nuclear receptor subfamily 1 group I member 3 (Homo sapiens) (UniProt Q14994); test: qHTS assay to identify small molecule antagonists of the constitutive androstane receptor (CAR) signaling pathway (AID 1224838); settings: HepG2-CYP2B6-hCAR luciferase, CITCO-stimulated, 24 h; series mostly up to 92.4 µM; further: nearly all actives have a fitted effect of over 40% in size; further: potency means the concentration at half of the fitted maximal effect
Summary of the method: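 HepG2 cells stably carrying hCAR and a CYP2B6-2.2kb luciferase reporter, seeded 4 hrs before compound (15 concentrations). Stimulated with 50 nM CITCO for 24 hr at 37 C. ONE-Glo luminescence read after 30 min at room temperature.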

[17] = target: Thyrotropin receptor (Homo sapiens) (UniProt P16473); test: qHTS assay to identify small molecule agonists of the thyroid stimulating hormone receptor (TSHR) signaling pathway (AID 1224843; calls by dose curve; further: nearly all actives have a fitted effect of over 45% in size); settings: TSHR-HEK293 cells, cAMP HTRF, agonist mode, 30 min; series mostly up to 92.4 µM
Summary of the method: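 Cell line HEK293 with TSHR; density 800/well. Exposure 30 min RT. Readout HTRF cAMP (cAMP-d2/anti-cAMP-cryptate), 1 h RT before reading.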

[18] = qHTS assay to identify small molecule agonists of H2AX (AID 1224845; active means well fitted activation curve with a large enough effect in the signal ratio in the repeat runs, not every such curve was filed as active; the % refers to the signal ratio; further: potency means the concentration at half of the fitted maximal effect); settings: CHO-K1 phospho-H2AX Ser139 HTRF, 3 h; series mostly up to 154 µM
Summary of the method: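 Wild-type CHO-K1 cells plated overnight, then exposed 3 hr at 37C to compounds at 15 concentrations (0.76% DMSO). Lysed, then HTRF anti-pH2AX(S139)-cryptate/anti-H2AX-d2 detection after 24 hr at room temperature; emissions 665 and 620 nm.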

[19] = target: Nuclear receptor subfamily 1 group I member 3 (Homo sapiens) (UniProt Q14994); test: qHTS assay to identify small molecule agonists of the constitutive androstane receptor (CAR) signaling pathway (AID 1224839); settings: HepG2 hCAR CYP2B6-luciferase, agonist mode, 24 h; series mostly up to 92.4 µM; further: nearly all actives have a fitted effect of over 15% in size; further: potency means the concentration at half of the fitted maximal effect
Summary of the method: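 HepG2 cells stably co-transfected with hCAR and a CYP2B6-2.2kb luciferase reporter; compounds at 15 concentrations with 0.75 uM PK11195 present. After 24 hr at 37 C, luciferase read by ONE-Glo luminescence.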

[20] = qHTS assay to identify small molecule antagonists of the estrogen related receptor (ERR) signaling pathway from Tox21 library - cell viability counter screen (AID 1224834); settings: ERR reporter cells viability, CellTiter-Fluor, 17.5 h; series mostly up to 92.4 µM; further: nearly all actives have a fitted effect of over 30% in size
Summary of the method: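 ERR reporter cells, 2,000 per well, rested 6 h, then exposed to compound in DMSO for 17.5 hours at 37 C. Viability read as fluorescence after 30 min with CellTiter-Fluor.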
On the % scale 0 is the no-effect control and ±100 the full control effect.

Chain of Nuclear receptor subfamily 1 group I member 3 (Homo sapiens) (Q14994 whole entry, looked up): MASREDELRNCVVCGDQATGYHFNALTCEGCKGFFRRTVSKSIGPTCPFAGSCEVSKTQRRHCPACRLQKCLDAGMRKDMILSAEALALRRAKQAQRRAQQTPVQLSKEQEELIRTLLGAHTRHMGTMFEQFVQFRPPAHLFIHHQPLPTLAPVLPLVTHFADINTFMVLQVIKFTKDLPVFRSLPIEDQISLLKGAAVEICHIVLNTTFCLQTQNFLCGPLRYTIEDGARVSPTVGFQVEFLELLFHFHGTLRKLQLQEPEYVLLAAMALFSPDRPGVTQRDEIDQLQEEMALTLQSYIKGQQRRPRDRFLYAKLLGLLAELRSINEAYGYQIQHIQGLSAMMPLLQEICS
Chain of Luciferin 4-monooxygenase (Photinus pyralis) (P08659 whole entry, looked up): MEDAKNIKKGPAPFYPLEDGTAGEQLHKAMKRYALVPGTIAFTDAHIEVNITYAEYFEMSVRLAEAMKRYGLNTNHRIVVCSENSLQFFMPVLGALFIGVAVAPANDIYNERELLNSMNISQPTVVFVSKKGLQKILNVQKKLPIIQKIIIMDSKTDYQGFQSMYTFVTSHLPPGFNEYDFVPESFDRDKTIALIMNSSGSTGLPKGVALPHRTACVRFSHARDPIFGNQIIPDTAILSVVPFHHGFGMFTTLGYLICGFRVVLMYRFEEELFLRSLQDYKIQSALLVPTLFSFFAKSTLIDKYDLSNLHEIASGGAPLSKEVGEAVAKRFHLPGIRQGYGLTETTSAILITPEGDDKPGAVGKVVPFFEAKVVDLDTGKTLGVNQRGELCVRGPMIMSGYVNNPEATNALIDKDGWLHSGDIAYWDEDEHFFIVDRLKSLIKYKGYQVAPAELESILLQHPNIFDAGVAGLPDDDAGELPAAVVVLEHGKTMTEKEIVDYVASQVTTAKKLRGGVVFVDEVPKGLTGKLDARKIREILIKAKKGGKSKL
Chain of Thyrotropin receptor (Homo sapiens) (P16473 whole entry, looked up): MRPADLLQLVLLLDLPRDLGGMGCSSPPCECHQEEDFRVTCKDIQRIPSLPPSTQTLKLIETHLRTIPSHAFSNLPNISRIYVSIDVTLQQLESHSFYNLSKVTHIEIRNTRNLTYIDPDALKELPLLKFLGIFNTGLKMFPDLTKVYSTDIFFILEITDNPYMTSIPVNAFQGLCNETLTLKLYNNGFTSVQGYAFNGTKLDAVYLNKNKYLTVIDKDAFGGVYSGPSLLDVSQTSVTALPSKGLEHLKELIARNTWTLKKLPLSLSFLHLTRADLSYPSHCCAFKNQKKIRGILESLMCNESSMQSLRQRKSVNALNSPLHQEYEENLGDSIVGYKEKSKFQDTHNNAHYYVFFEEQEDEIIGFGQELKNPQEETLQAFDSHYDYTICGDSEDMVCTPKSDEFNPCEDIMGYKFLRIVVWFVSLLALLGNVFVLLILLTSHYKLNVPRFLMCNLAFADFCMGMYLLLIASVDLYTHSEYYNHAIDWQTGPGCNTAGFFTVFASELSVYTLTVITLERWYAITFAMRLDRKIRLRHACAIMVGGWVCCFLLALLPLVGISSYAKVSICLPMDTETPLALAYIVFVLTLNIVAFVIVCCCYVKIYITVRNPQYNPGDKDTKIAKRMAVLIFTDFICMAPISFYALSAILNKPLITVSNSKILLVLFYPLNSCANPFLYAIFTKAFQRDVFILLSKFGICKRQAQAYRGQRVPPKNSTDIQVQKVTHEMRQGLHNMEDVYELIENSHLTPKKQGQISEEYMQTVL

Cc1cc(CC(=O)O)c(C)n1-c1ccc(Cl)cc1
inactive: Potency [1] | Potency [2] | Potency [3] | Potency [4] | Potency [5] | Potency [6] | Potency [7] | outcome [8] | Potency [9] | Potency [10] | activity change, positive = activation [11] -14.3% [at 42.5 µM] | Potency [12] | Potency [13] | Potency [14] | Potency [15]

C[C@H](CCC(=O)O)[C@H]1CC[C@H]2[C@@H]3[C@H](O)C[C@@H]4C[C@H](O)CC[C@]4(C)[C@H]3CC[C@]12C
active: Potency [1] 79.9 µM
inactive: Potency [2] | Potency [3] | Potency [16] | Potency [4] | Potency [5] | Potency [17] | Potency [18] | Potency [9] | Potency [10] | Potency [12] | Potency [14] | Potency [15]

COCCCCCCCCOCCC[Si](C)(O[Si](C)(C)C)O[Si](C)(C)C
inactive: Potency [1] | Potency [19] | Potency [7] | Potency [18] | outcome [8] | Potency [12] | Potency [14] | Potency [15]
active: Potency [16] 48.6 µM | Potency [13] 3.89 µM

Nc1ccc(C(=O)Nc2ccccc2N)cc1
active: Potency [7] 12 µM | activity change, positive = activation [11] 21.9% [at 42.5 µM] | Potency [15] 13.4 µM
inactive: Potency [20] | Potency [2] | Potency [3] | Potency [19] | Potency [4] | Potency [17] | outcome [8] | Potency [9] | Potency [10] | Potency [12] | Potency [14]

O=S1(=O)N=C(O)c2ccccc21
inactive: Potency [20] | Potency [2] | Potency [3] | Potency [4] | Potency [17] | Potency [9] | Potency [12] | Potency [13] | Potency [14] | Potency [15]

c1ccc(OCc2ccc(CCCN3CCOCC3)cc2)cc1
inactive: Potency [2] | Potency [3] | Potency [16] | Potency [4] | Potency [5] | Potency [6] | Potency [17] | Potency [7] | Potency [18] | outcome [8] | Potency [9] | activity change, positive = activation [11] -24.5% [at 42.5 µM] | Potency [12] | Potency [14] | Potency [15]
active: Potency [19] 29.8 µM | Potency [13] 19 µM

Oc1ccc(Sc2ccc(O)cc2)cc1
inactive: Potency [2] | Potency [3] | Potency [16] | Potency [7] | outcome [8] | Potency [9] | Potency [12] | Potency [14] | Potency [15]
active: Potency [19] 57.2 µM | Potency [18] 83.9 µM | Potency [13] 20.5 µM

CC(C(=O)O)c1ccc(-c2ccccc2)c(F)c1 (configuration not stated)
inactive: Potency [20] | Potency [2] | Potency [3] | Potency [19] | Potency [4] | Potency [18] | Potency [12] | Potency [14] | Potency [15]

CCOC(=S)SSC(=S)OCC
inactive: Potency [20] | Potency [2] | Potency [3] | Potency [19] | Potency [4] | Potency [17] | Potency [7] | Potency [18] | Potency [9] | Potency [12] | Potency [13] | Potency [14] | Potency [15]

Cc1cccc(Oc2ccccc2)c1
inactive: Potency [1] | Potency [3] | Potency [16] | Potency [19] | Potency [6] | Potency [17] | Potency [18] | outcome [8] | activity change, positive = activation [11] -65.1% | Potency [12] | Potency [14] | Potency [15]
active: Potency [5] 53.1 µM | Potency [10] 26.6 µM

From PubChem BioAssay (Tox21)
